From PubChem
A selection: hits, their analogues and other compounds. The true share with any hit is near 1.8%.
KCNH2 3.1 inh = blocks the human KCNH2 3.1 channel isoform | U2OS KCNH2 3.1, thallium flux FluxOr; stronger effect = lower value | activity change, % (tested at about 1.8 µM) | 0.95% of 340,000 active;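 active = maximum activity change below -70%; inconclusive = maximum activity change from -70% to -50%; inactive = maximum activity change above -50%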;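 also: thallium influx rate constant from kinetic fluorescence after stimulation buffer; % is scaled to controls: 0 for no effect and ±100 for the full control effect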
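Normalized rate constant (relative to positive and negative DMSO controls) derived from a 2 min kinetic fluorescence read after stimulation; U2OS cells expressing the 3.1 isoform via virus at 1.77 x 10^8 /mL.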
hERG WT inh = KCNH2 (human, wildtype) channel inhibition. Q12809. U2OS, BacMam KCNH2, thallium flux FluxOr; stronger effect = lower value. activity change, % at 1.84 µM. 0.37% of 340,000 active. AID 720551;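 active = maximum activity change below -70%; inconclusive = maximum activity change between -70% and -50%; inactive = maximum activity change above -50%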; also: % is scaled to controls: 0 for no effect and ±100 for the full control effect
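U2OS cells transduced with wild-type KCNH2 virus are loaded with FluxOr dye for 45 min, and thallium flux is measured in kinetic reads before and after stimulation buffer. Rate constants are normalized to DMSO controls.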
12-LOX inh = blocks human arachidonate 12S-lipoxygenase; P18054; purified 12hLO, xylenol orange hydroperoxide absorbance; Potency, µM (highest dose often 108 µM), for the others: at the top dose activity change, negative = inhibition, hits mostly inhibitors; 1.1% of 580,000 active; AID 1671190; also: potency is read from the fitted curve at half-maximal effect; % is scaled to controls: 0 for no effect and ±100 for the full control effect
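Purified human 12hLO at 150 nM in 25 mM Hepes, 0.01% Triton X-100, pH 7.0, preincubated 15 min at room temperature with compound. Reaction started with 40 uM arachidonic acid, 30 min at room temperature. Hydroperoxide measured by Fe-xylenol orange, 573/405 nm absorbance ratio.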
AT treatment = potential ataxia-telangiectasia treatments restoring KAP-1 phosphorylation | F2112 A-T fibroblasts, KAP-1 phosphorylation AlphaLISA; neocarzinostatin DNA damage 30 min before lysis | 0.19% of 320,000 active | Potency, µM (series often up to 57.5 µM), for inactives: at the top dose activation, most hits filed as activators; also: potency is read from the fitted curve at half-maximal effect; % of control where 0% means no effect; nearly all actives have a fitted effect of over 45% in size
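ATM-like activity read as KAP-1 phosphorylation via AlphaLISA donor/acceptor antibody pairs after lysis and 6 hr at 25C. Cells were ATM-null patient fibroblasts (F2112, hTERT), dosed 60 min, then exposed to the DSB inducer NCS for 30 min.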
Active calls of the source: *; u = inconclusive; x = not tested or not shown; ! = a repeat was not active; [ ] = remark or other dose. Unless noted, calls follow the shape of the dose curve; as a rule, active = well fitted curve in the direction sought with a large enough effect; inconclusive = small, poorly fitted or top-dose-only effect, or another doubt; inactive = no such curve, though single readings can be large; an effect the other way counts as inactive or inconclusive.

SMILES	KCNH2 3.1 inh	hERG WT inh	12-LOX inh	AT treatment
Cc1ccc(S(=O)(=O)SC/C=C/CSS(=O)(=O)c2ccc(C)cc2)cc1	9	1	0.71µM*	x
CC1CCN(S(=O)(=O)c2ccc3c(c2)c(=O)c(C(=O)N2CCOCC2)cn3C)CC1	-127*	-5	0%	-11%
CC[C@H]1CN(C(=O)Nc2cccc(C(F)(F)F)c2)CC[C@H]1CC(=O)O	x	x	46%[176 µM]	x
Cc1cc(-c2cc3c(cn2)CN(Cc2cccc(F)c2)CCN3)ccn1	x	x	6%[176 µM]	x
COc1cc(NC(=O)CCN2CCN(C/C=C/c3ccccc3)CC2)cc(OC)c1	-38	28	0%	4%
CCCCCNC(=O)c1cc(-c2ccc(OC)cc2)nc2ccccc12	x	x	32µM*	x
CCN(C[C@H]1N[C@@](C)(C(=O)OC)[C@H]2C(=O)N(C)C(=O)[C@@H]12)C(=O)c1ccc(C)cc1	-32	4	u	3%
CCc1cccc(NC(=O)C2CCN(C(=O)c3ncn4c3COC(c3ccccc3)C4)CC2)c1 (centres undefined)	x	x	5%	x
CCn1nc(C(=O)Nc2cc(Cl)c(N)c(Cl)c2)c2ccccc2c1=O	x	x	-31%	x
CC(C)(C)c1ccc(C(=O)NC(=S)NCc2ccco2)cc1	-9	-8	14µM*	4%
CCOC(=O)N1CCC(NC(=O)c2cc3sccc3n2CC)CC1	-8	-10	4%	-1%
COc1cc2c(cc1OC)CN(C(=O)/C=C/c1ccccc1[N+](=O)[O-])CC2	2	-19	u	4%
COc1ccc(S(=O)(=O)Cc2nnnn2-c2ccc(F)cc2)cc1	x	x	-9%	x
COC(=O)c1ccccc1NS(=O)(=O)c1c(C)noc1C	-109*	5	239%	2%
COc1ccc(Cl)cc1C(=O)Nc1ccccc1N1CCN(C(=O)C(C)C)CC1	-10	-90*	12%	13%
COc1cccc(NC(=O)CN2C(=O)NC(c3ccc(C)cc3)C3=C2COC3=O)c1 (centres undefined)	x	x	18%	x
CCn1nccc1C(=O)N1CCC2(CCC2OC)CC1 (centres undefined)	x	x	64%	x
Cn1c(-c2ccc3c(c2)OCO3)cnc1N	-75*	4	-21%	-1%
CN(CC(=O)NC(c1ccccc1)c1ccccc1)Cc1nc2ccccc2c(=O)[nH]1	u	-81*	17%	x
CC(Sc1nc(NC2CC2)c2ccccc2n1)C(=O)N(C)C (centres undefined)	x	x	-3%	x
Cc1ccc(C(=O)Oc2cc(-c3ccccc3)no2)cc1	24	-2	204%	x
O=C(O)c1ccc(/C=N/n2cc(-c3ccccc3)[nH]c2=S)cc1	-3	-8	45µM*	-17%
c1ccc(-c2csc(Nc3ccc4c(c3)OCO4)n2)cc1	x	x	3.5µM*!	x
COC(=O)c1ccc2nc(-c3ccco3)c(Cc3cccc(Cl)c3)n2c1	x	x	16µM*	x
COC(=O)c1ccc(Cn2cnc3c(cnn3-c3ccc(F)cc3)c2=O)o1	1	-1	0%	-4%
SMILES	KCNH2 3.1 inh	hERG WT inh	12-LOX inh	AT treatment
O=C(CN1C(=O)CCC1=O)Nc1ccc(Br)cc1	4	7	45µM*	6%
CCCCNC(=S)NNC(=O)c1csc(CC)c1	-1	0	0%	1%
O=S(=O)(Nc1nc2ccccc2nc1NC1CC1)c1ccccc1	x	x	-14%	x
Cc1ccc(S(=O)(=O)CC2CSc3nnc(C)c(=O)n32)cc1 (centres undefined)	-93*	-5	8%	0%
O=C(CN1C(=O)c2cccc([N+](=O)[O-])c2C1=O)NCc1ccccc1	9	0	108%	3.2µM*
O=[N+]([O-])CC(=Nc1ccc(Cl)cc1)N/N=C\c1oc(O)c2ccccc12	1	-3	4µM*	-2%
COc1ccc(N2CCN(c3ccnc4cc(Cl)ccc34)CC2)cc1	-81*	7	-23%	1%
CCOC(=O)c1c(NC(=O)Cn2nc(C(F)F)cc2C(F)F)sc(C)c1C	13	3	-22%	0%
COc1cccc(C2OCC(C)(C)n3c(-c4ccccc4)c4c(=O)n(C)c(=O)n(C)c4c32)c1O (centres undefined)	x	x	11µM*	x
Cn1c(=O)c(C(=O)Nc2ccc(Cl)c(C(F)(F)F)c2)nc2ccccc21	x	x	-3%	x
